D1 potentiator = enhances dopamine response at the human D1 receptor. P21728. HEK293 TREx D1 cells, calcium flux, dopamine EC20 potentiation. potentiation, % at 10 µM. hit rate 0.036% among 360,000; in the data active = potentiation above about 30%; also: 0% is about no effect
Target sequence (P21728 whole entry, looked up): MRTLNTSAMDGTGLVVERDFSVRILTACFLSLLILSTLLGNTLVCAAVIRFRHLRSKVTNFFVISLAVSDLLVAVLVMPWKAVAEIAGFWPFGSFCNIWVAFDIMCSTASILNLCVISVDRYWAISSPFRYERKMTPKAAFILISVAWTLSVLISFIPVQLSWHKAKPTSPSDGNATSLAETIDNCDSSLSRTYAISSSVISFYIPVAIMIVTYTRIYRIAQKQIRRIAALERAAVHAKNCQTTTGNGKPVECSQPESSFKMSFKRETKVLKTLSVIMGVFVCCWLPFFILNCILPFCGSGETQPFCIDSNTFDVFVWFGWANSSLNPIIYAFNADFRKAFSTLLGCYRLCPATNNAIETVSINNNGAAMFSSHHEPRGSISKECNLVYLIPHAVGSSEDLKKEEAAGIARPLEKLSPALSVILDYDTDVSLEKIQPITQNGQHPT
D1 agonist = human D1 receptor agonism. HEK293 T-REx D1 cells, calcium flux, agonist mode. P21728. activation, % at 2 µM. hit rate 1% among 360,000; also: 0% is about no effect
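Inducible HEK293 T-REx D1 cells, force-coupled to calcium signalling, were plated at 4000 cells/well with tetracycline and held overnight at 30 C. After no-wash calcium dye loading, compound-evoked calcium rise over 180 s flagged agonists.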
TRHR enhancer = allosterically enhances the human TRH receptor | P34981 | enhancement, % at 2 µM | hit rate 0.66% among 360,000 | TRHR cells, fluo-8 calcium fluorescence, EC20 TRH enhancement; in the data active = enhancement above about 30%; also: 0% is about no effect
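TRHR-expressing cells loaded with fluo-8 calcium dye were read kinetically (ex 480/em 530) during compound addition, then stimulated with an EC20 of TRH (10 nM final). Enhancement of the Gq-mediated intracellular calcium response was scored.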
D1 antag = human D1 dopamine receptor antagonism; P21728; HEK293 TREx D1 cells, calcium flux, dopamine EC80; active compounds read low; activity change, negative = inhibition, % at 10 µM; hit rate 3.2% among 360,000; AID 504652; in the data active = activity change below about -30%; also: % is scaled to controls: 0 for no effect and ±100 for the full control effect
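Kinetic fluorescence of a calcium dye serves as the read-out. D1-expressing Hek293 Trex cells, induced overnight at 30 C, are exposed to compound for 180 s before an EC80 dopamine addition, then read 180 s further.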
TRHR agonist = activates the human TRH receptor | P34981 | TRHR cells, calcium flux fluo-8, FDSS agonist mode | activation, % at 2 µM | hit rate 0.18% among 360,000 | AID 493084; also: 0% is about no effect
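Read-out: compound-evoked intracellular calcium rise in TRHR cells, fluo-8 dye, kinetic FDSS fluorescence at 1 s/cycle following a 10-cycle baseline. Cells cultured overnight before dye loading (30 min–1.5 h, RT).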
The depositor's hits bear a star; nt = no result given. Hits are enriched below; roughly 4.7% of the tested compounds scored in any of these assays. Rule as the data show it, unless noted: active = activation above about 30%; inactive = the rest.

SMILES | D1 potentiator | D1 agonist | TRHR enhancer | D1 antag | TRHR agonist
CC1(CCc2ccc3c(c2)OCO3)NC(=O)c2ccccc2N1 (stereo not given) | -6 | 2 | -6 | -9 | 0
O=C1[C@@H]2C(c3ccc(F)cc3)=NO[C@@H]2C(=O)N1Cc1ccccc1 | -7 | 1 | -4 | 0 | 0
CCC(=O)OCCNc1cc(SCCC(=O)OC)c2nonc2c1[N+](=O)[O-] | 6 | 1 | -2 | -3 | 0
O=C(NCc1ccccc1Cl)c1ccc2oc(=O)n(Cc3ccccc3)c2c1 | 1 | 9 | 4 | -33* | 1
COc1ccc(C2c3c(oc4ccc(F)cc4c3=O)C(=O)N2Cc2ccc3c(c2)OCO3)cc1 (stereo not given) | -8 | 0 | 1 | -21 | 1
CC(=O)c1nc(N2C(=O)CC(Cc3cc(C)cc(C)c3)C2=O)sc1C (stereo not given) | -1 | 1 | 5 | -15 | 0
COC(=O)c1sccc1S(=O)(=O)N(CC(=O)Nc1ccccc1C)c1ccc(Cl)cc1 | -7 | 1 | -3 | -6 | 0
Cc1cc(C2CC(=O)Nc3ccccc3S2)c(C)s1 (stereo not given) | 4 | 7 | -5 | -9 | 8
Cc1cccc(C)c1OCc1nnc(SCC(=O)Nc2ccc(N3CCOCC3)cc2)o1 | nt | 41* | 3 | 9 | 1
C=CCn1c(CCC(=O)O)ccc1-c1ccccc1 | -2 | 3 | -1 | -56* | 0
O=C(COC(=O)CSc1cc(Cl)ccc1Cl)Nc1ncc(C(F)(F)F)cc1Cl | 7 | 7 | -3 | -32* | 1
Cc1ccc(C)c(NC(=O)CN(C)C(=O)C2COc3ccccc3O2)c1 (stereo not given) | -3 | 1 | 4 | -4 | 0
COc1cc(/C=C(/C(=O)O)c2ccc(-c3ccccc3)cc2)cc(OC)c1OC | -8 | -3 | 1 | -42* | 0
CC1(C)CC2CC(C)(CN2C(=O)c2ccccc2)C1 (stereo not given) | -4 | 0 | -5 | 4 | -1
COc1ccc(C(=O)Nc2nnc(CC(=O)N/N=C/c3ccc(O)cc3O)s2)cc1 | -2 | 46* | 3 | 15 | 52*
Cc1cccc(N2CCN(CCCNC(=O)c3ccc(NC(=O)C4=CSCCO4)cc3)CC2C)c1 (stereo not given) | -16 | 18 | -6 | -40* | 0
COc1ccc(C2CC(=O)c3c(C)nc(N4CCN(C=O)CC4)nc3C2)c(OC)c1 (stereo not given) | -4 | 0 | -3 | -3 | -1
COc1ccc(-c2cc(C)no2)cc1S(=O)(=O)NCc1cccs1 | -2 | 2 | 2 | -13 | 0
Cc1ccc(Cn2c(=O)c3ccccc3n3c(-c4cccc(O)c4)nnc23)cc1 | -1 | 0 | -1 | -1 | 0
O=C(NC1CCCc2ccccc21)c1ccc(=O)[nH]c1 (stereo not given) | -2 | 1 | -2 | -39* | 1
COc1cccc(/C=N/NC(=O)c2[nH]c(C)c(C(=O)N/N=C/c3cccc(OC)c3)c2C)c1 | -13 | 2 | -1 | -41* | 1
COc1ccc(C(=O)Nc2ccc(Nc3ccccc3)cc2)cc1OC | -10 | -1 | -4 | -37* | -1
Cc1cc(C)n2nc(SCC(=O)N/N=C/c3ccccn3)nc2n1 | 1 | 1 | 0 | -36* | 1
CN(C)/C=C/C(=O)c1ccc(Cl)cc1 | -2 | 8 | 6 | -86* | -1
Cc1cc(C)cc(C(=O)NC(CC(N)=O)c2ccc(N3CCCCCC3)c([N+](=O)[O-])c2)c1 (stereo not given) | -2 | -1 | -5 | 7 | 0
SMILES | D1 potentiator | D1 agonist | TRHR enhancer | D1 antag | TRHR agonist
COCCNC(=O)c1cn(C)c2ccc(S(=O)(=O)N3CCCC3)cc2c1=O | 1 | 4 | 5 | -31* | 1
Cc1ccc(NC(=S)Nc2cccc(S(=O)(=O)Nc3c(C)n(C)n(-c4ccccc4)c3=O)c2)cc1 | -7 | 3 | 32* | 9 | 0
CCOc1ccc(CN2C(=O)CCC2(C)C(=O)NCc2cccnc2)cc1 (stereo not given) | -8 | 3 | -1 | -30* | 0
CCOC(=O)c1cnn(-c2ccccc2)c1-n1cccc1C(=O)C(=O)Nc1ccc(F)cc1 | -6 | 7 | 1 | -85* | 2
Cc1ccc(C(=O)Oc2oc(-c3ccccc3)nc2C=Nc2ccc(N(C)C)cc2)cc1 | 1 | 9 | 8 | -10 | 0
COc1ccc(Cl)cc1C(=O)NNC(=S)NC(=O)c1ccc(F)c(F)c1 | -2 | 171* | -12 | 6 | 24
C#CCNC(=O)C1=C[C@@H](C2CCCCC2)C[C@@H](OCc2ccc(CO)cc2)O1 | -5 | 0 | 4 | -13 | 0
COCCNCCOCCOc1ccc(Cl)c(C)c1 | -3 | 32* | -12 | nt | 0
O=c1cc(-c2ccccc2)[nH]n2cnnc12 | 10 | 6 | 6 | 1 | 0
Cc1ccccc1-c1noc(-c2ccccc2C(=O)NCc2ccco2)n1 | -4 | 12 | 4 | 1 | 0
COC(=O)CSc1ccsc1C(=O)O | -3 | 3 | -5 | 2 | 1
CN1CCN(C(=O)C2(NC(=O)Nc3cccc(F)c3)CCCCC2)CC1 | -4 | 3 | -5 | -30* | 0
Cc1nc(SCCc2ccccc2)[nH]c(=O)c1C | -1 | 2 | 6 | 2 | 0
CCCN1C(=O)/C(=C/c2c(NCCCOCC)nc3c(C)cccn3c2=O)SC1=S | 6 | 0 | 11 | 12 | -1
COc1ccc2oc(C(=O)OCC(=O)NC3(C#N)CCCC3)c(C)c2c1 | -6 | 9 | 11 | -49* | 0
COc1ccc(NC(=O)Nc2ccc3c(c2)N(C)C(=O)CS3)cc1Cl | -7 | 13 | -6 | -33* | 0
CCC(=O)N1CCc2cc(S(=O)(=O)CCC(=O)N(C)c3ccc(OC)cc3OC)ccc21 | 0 | 0 | 7 | -1 | 0
O=C(CCC(=O)OCc1ccc([N+](=O)[O-])cc1Cl)Nc1ccccc1 | 1 | 2 | 2 | -14 | -1
CC(=O)c1sc(NC(=O)C2(F)C(F)(F)C(F)(F)C(F)(F)C(F)(F)C2(F)F)nc1C | 4 | 23 | 2 | -35* | -1
CCc1cccc(C)c1NC(=O)c1cccnc1 | -5 | 3 | 9 | -32* | 1
O=C(Nc1cc([N+](=O)[O-])ccc1O)c1ccc2c(c1)C(=O)N(Cc1ccco1)C2=O | -5 | 0 | 39* | 3 | 0
O=C(NCCNc1nccc(C(F)(F)F)n1)c1cccc(C(F)(F)F)c1 | 1 | 8 | -2 | -34* | -1
CC(C)(C)OC(=O)N1CCC(c2c(C(=O)N3CCC(c4ccccc4)C3)cnn2-c2ccc(Cl)cc2)CC1 (stereo not given) | -2 | 3 | 15 | 11 | 1
O=C(Nc1ccc(Cc2ccncc2)cc1)c1cccs1 | -8 | 13 | 2 | 2 | 0
c1ccc2c(c1)nc(N1CCCCCC1)c1ccccc12 | 12 | 2 | 6 | 15 | 0

Screens from PubChem.
